GRK2 inh: human GRK2 inhibition via aptamer displacement | inhibition of aptamer binding, % at 10 µM | P25098 | AID 488847 | bead flow cytometry, FAM-aptamer displacement from GRK2 | 330,000 tested, 0.59% active;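 active = inhibition of aptamer binding above 40%, roughly 3 SD of noise, on plates passing a quality check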;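 also: median bead fluorescence of bound FAM aptamer so fluorescent compounds give negative values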
Target sequence (P25098 whole entry, looked up): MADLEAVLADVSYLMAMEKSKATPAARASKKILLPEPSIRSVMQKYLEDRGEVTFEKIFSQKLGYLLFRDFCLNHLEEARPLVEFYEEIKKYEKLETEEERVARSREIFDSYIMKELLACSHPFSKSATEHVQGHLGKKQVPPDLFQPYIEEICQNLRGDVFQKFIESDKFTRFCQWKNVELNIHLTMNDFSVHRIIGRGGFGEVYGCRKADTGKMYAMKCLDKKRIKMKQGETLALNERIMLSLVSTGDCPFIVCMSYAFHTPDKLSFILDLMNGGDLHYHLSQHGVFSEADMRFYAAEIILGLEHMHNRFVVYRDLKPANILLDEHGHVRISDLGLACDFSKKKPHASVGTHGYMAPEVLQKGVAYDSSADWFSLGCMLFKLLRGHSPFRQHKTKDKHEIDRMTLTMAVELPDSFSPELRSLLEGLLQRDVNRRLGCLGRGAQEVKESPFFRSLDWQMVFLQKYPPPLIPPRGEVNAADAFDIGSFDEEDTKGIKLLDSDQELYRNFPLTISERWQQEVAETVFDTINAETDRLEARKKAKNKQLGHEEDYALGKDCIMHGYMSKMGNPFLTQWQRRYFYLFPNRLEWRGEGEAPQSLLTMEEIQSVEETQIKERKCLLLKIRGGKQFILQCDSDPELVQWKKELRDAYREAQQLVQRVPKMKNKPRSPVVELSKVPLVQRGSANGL
Efflux pump mplx: blocks antifungal efflux pumps in multiplex yeast assay; 330,000 tested, 0.44% active; inhibition, % at 10 µM; S. cerevisiae Candida pump triplex, Nile Red efflux; AID 485275;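 active = plate passing quality check with inhibition over a set limit, or well fluorescence over plate mean plus 4 SD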;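 also: Nile Red retained in pooled yeast measured as flow cytometry median fluorescence; 0% = buffer negative control and 100% = Enniatin B positive control; higher means more Nile Red kept so more efflux inhibition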
ATG4B inh: inhibitors of human ATG4B cysteine protease; AID 504462; inhibition, % at 8.33 µM; Q9Y4P1; 340,000 tested, 0.51% active; ATG4B cleavage of LC3-PLA2, NBD-HPC fluorescence, 1 h; in the data active = inhibition above about 40%
Yeast superoxide: lowers age-related superoxide in aged yeast cells | S. cerevisiae aged cells, superoxide DHE fluorescence; active compounds read low | superoxide response (% of plate mean), % at 10 µM | 330,000 tested, 0.18% active | AID 2690;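 active = superoxide response under a set limit, about three screen SD below normal, cut at about 65% in these data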;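 also: yeast aged for seven days with compound at 30 °C before DHE staining; 100% = average MFI of all compound-treated wells on the plate with controls excluded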
GRK2 inh confirm: confirmation of human GRK2 inhibitors displacing RNA aptamer | shares compounds with GRK2 inh | bead-bound GRK2, FAM-aptamer displacement, flow cytometry | aptamer displacement, % at 10 µM | 2,000 tested, 4% active;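 active = aptamer displacement above 40%, near three times the noise of non-fluorescent compounds, on plates passing quality checks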;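 also: negative values mostly reflect intrinsic compound fluorescence rather than true enhancement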
Aptamer quench: quenches fluorescent RNA aptamer, GRK2 hit artifact | fluorescence change (kMESF span), kMESF (test concentration not listed) | Fluorescent RNA aptamer beads, quenching, flow cytometry; active compounds read high | 110 tested, under 10 active | shares compounds with GRK2 inh | AID 504521;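 active = compounds whose bead fluorescence drops by more than 37 kMESF across the dose range, marking them as dye quenchers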
Aptamer quench SP: quenches fluorescent RNA aptamer, GRK2 hit artifact; shares compounds with GRK2 inh; Carboxyfluorescein RNA aptamer on beads, flow cytometry quenching; active compounds read low; fluorescence response (% of DMSO), % at 10 µM; 2,000 tested, under 10 active;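 active = compounds that quench the bead-bound fluorescent RNA probe, cutting fluorescence to under half of the solvent control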;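 also: counterscreen run without GRK2 so only probe quenching by compound is measured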
ATG4B confirm: confirmation of human ATG4B inhibitors | ATG4B protease fluorescent substrate cleavage assay | shares compounds with ATG4B inh | 320 tested, 92% active | inhibition, % at 8.33 µM; in the data active = inhibition above about 39%
PLA2 ctr: inhibits human PLA2, flagging false ATG4B inhibitors | AID 588402 | inhibition, % at 8.33 µM | purified PLA2, NBD-C6-HPC fluorescence, 45 min | 1,600 tested, 66% active | shares compounds with ATG4B inh; in the data active = inhibition above about 50%
Starred values were filed as active, the others as inactive; / = no result shown. An excerpt weighted towards active compounds, which were near 1.6% of everything screened.

SMILES	GRK2 inh	Efflux pump mplx	ATG4B inh	Yeast superoxide	PLA2 ctr	others
C=CCn1c(O)c(/C(C)=N/N2CCN(C)CC2)c(=O)[nH]c1=O	3	0	-3	107	/
Fc1ccc(CN2CCN(c3ccc(Cl)cc3)CC2)cc1	9	0	4	82	/
Cc1ccc(-c2nn(Cc3ccccc3)cc2C=O)cc1C	0	0	61*	90	78*
CN(C)[C@@H]1C(=O)C(C(N)=O)=C(O)[C@@]2(O)C(=O)C3=C(O)c4c(O)ccc(Cl)c4[C@@](C)(O)C3C[C@@H]12 (some centres undefined)	/	/	80*	/	13	ATG4B confirm=47*
Cc1cc(OCC(=O)NC(Cc2ccc(Cl)cc2)C(=O)O)c2c3c(c(=O)oc2c1)CCCC3 (centres undefined)	1	0	45*	110	72*
COc1cccc(C2(O)CCN(CC(=O)Nc3nc(C)cs3)CC2)c1	2	0	1	101	/
COc1ccc(CC2(CCc3ccncc3)C(=O)NC(=O)NC2=O)c(OC)c1	3	0	19	104	/
Cc1ccc(-c2cc(-c3ccccc3)cc(-c3ccccc3)[n+]2-c2ccccc2)cc1	0	0	36	95	/
Cc1ccc(-c2nn(Cc3ccccc3)cc2C=O)cc1	1	0	48*	94	59*
CCOC(=O)C1=C(C)N(C)C2(C)CC1c1ccccc1O2 (centres undefined)	0	0	48*	102	26
O=C1NC(=O)N(Cc2ccc(F)cc2)C(=O)/C1=C\C=C\c1ccco1	11	0	9	74	/
CCOc1cc(C(=O)N2CCC3(CC2)OCCO3)cc(OCC)c1OCC	62*	0	20	104	/	GRK2 inh confirm=-2;Aptamer quench SP=105
Cc1ccc(CN2C3CCCC2CC(NC(=S)NCc2ccccc2)C3)cc1 (centres undefined)	0	0	43*	107	40	ATG4B confirm=67*
O=c1c2ccccc2nc(/C=C/c2ccccc2)n1-c1ccccc1O	0	0	62*	101	70*
Cn1ncnc2c(=O)n(C)c(=O)nc1-2	61*	0	86*	91	/	GRK2 inh confirm=73*;Aptamer quench=-1.8;Aptamer quench SP=87
CCCCn1c(O)c(C(=O)/C=C/c2c[nH]c3ccccc23)c(=O)[nH]c1=O	0	0	-2	85	/
Clc1ccccc1CN1CCN(c2ccccc2Cl)CC1	2	0	46*	85	47	ATG4B confirm=70*
O=c1oc2ccccc2c(O)c1[C@H]1c2ccc(O)cc2Oc2c1c(=O)oc1ccccc21	1	0	-20	92	/
CCN(CC)C(=O)c1ccc2c(c1)C1C=CCC1C(C(=O)O)N2 (centres undefined)	14	0	10	96	/
COc1ccc(-c2cc(=Nc3cccc(C(=O)O)c3)c3cc(C)ccc3o2)cc1	0	0	61*	105	76*
CCC(=NCCCn1ccnc1)c1c(O)n(-c2ccc(OC)cc2)c(=O)[nH]c1=O	1	0	-3	97	/
Cc1ccc(C(=O)C2(C)N(O)C(C)C(c3cccs3)=[N+]2[O-])cc1 (centres undefined)	1	0	3	101	/
